Test results published in PubChem BioAssay (EPA / NIEHS).
“And” between values parts separate entries of the source, which are not always exact repeats. Equal values may be shown once. Inconclusive results are not listed. Where a structure was tested more than once in an assay, its records may differ in their call. The source made the active and inactive calls. How the source made its calls: active means hit-call score of the fitted dose curve at least 0.9, where 1 is the maximum; inconclusive means response in the unintended direction; inactive means score below 0.9.

Experiment: Tanguay_ZF_120hpf_PE_legacy: (Legacy) Oregon State University Tanguay Lab 120 Hour Post-fertilization zebrafish Assay for Pericardial Edema (AID 2283640);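 on AC50: potency for increased incidence of pericardial edema versus DMSO baseline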
Procedure: Tanguay_ZF_120hpf_legacy is a whole embryo, multiplexed endpoint assay using zebrafish larvae exposed for 120 hours post fertilization on a 96-well plate.Tanguay_ZF_120hpf_PE_legacy is one of one assay component(s) measured or calculated from the Tanguay_ZF_120hpf_legacy assay. It is designed to make measurements of zebrafish development as detected with brightfield microscopy of developing zebrafish embryos.Data from the assay component Tanguay_ZF_120hpf_PE_legacy was analyzed into 1 assay endpoints. This assay endpoint, Tanguay_ZF_120hpf_PE_legacy, was analyzed in the positive analysis fitting direction relative to DMSO as the negative control and baseline of activity. Using a type of morphology reporter, gain-of-signal activity can be used to understand changes in developmentals as they relate to the whole embryo. To generalize the intended target to other relatable targets, this assay endpoint is annotated to the zebrafish development intended target family, where the subfamily is embryonic morphogenesis.
Zebrafish husbandry: Tropical 5D wild-type adult zebrafish were housed in at an approximate density of 1000 per 100 gallon tank at the Sinnhuber Aquatic Research Laboratory, Oregon State University, Corvallis, OR. Each tank was kept at standard laboratory conditions of 28C on a 14-h light/10-h dark photoperiod in fish water consisting of reverse osmosis water supplemented with a commercially available salt (Instant Ocean). Spawning funnels were placed into the tanks the night prior, and embryos were collected and staged. […] Ten microliters of each row of dilution plate 2 was added to 2 exposure plates. The final DMSO concentration used was 0.64% (vol/vol). Thirty-two embryos were also exposed to 5uM trimethyltin chloride (positive control). Plates were sealed to prevent evaporation and foil covered to reduce light exposure and kept in a 28C incubator. Embryos were statically exposed until 120 hpf. At 24 hpf, embryos were assessed for photomotor response using a custom photomotor response analysis tool (PRAT) and for developmental toxicity endpoints (MO24: mortality at 24 hpf, DP: developmental progression, SM: spontaneous movement, and NC: notochord distortion). At 120 hpf, locomotor activity was measured using Viewpoint Zebralab and assessed for 18 endpoints. Zebrafish acquisition and analysis program (ZAAP), a custom program designed to inventory, acquire, and manage zebrafish data, was used to collect developmental endpoints as either present or absent (i.e., binary responses were recorded). If mortality occurred for an embryo (at either 24 or 120 hpf), the non-mortality endpoints were not measured.

SMILES	outcome	AC50
CNC(=O)CSP(=S)(OC)OC	inactive	–
O=[N+]([O-])c1c(Cl)c(Cl)c(Cl)c(Cl)c1Cl	inactive	–
CCCN(CCOc1c(Cl)cc(Cl)cc1Cl)C(=O)n1ccnc1	inactive	–
COP(=S)(OC)Oc1ccc([N+](=O)[O-])cc1	inactive	–
CCC(C)(C)C(=O)OC1=C(c2ccc(Cl)cc2Cl)C(=O)OC12CCCCC2	inactive	–
COP(=S)(OC)Oc1ccc(SC)c(C)c1	inactive	–
N#Cc1c(Cl)c(Cl)c(Cl)c(C#N)c1Cl	inactive	–
O=C(NC(=O)c1c(F)cccc1F)Nc1ccc(OC(F)(F)C(F)OC(F)(F)F)c(Cl)c1 (stereo not given)	inactive	–
ClC1C(Cl)C(Cl)C(Cl)C(Cl)C1Cl (stereo not given)	inactive	–
CCOCN(C(=O)CCl)c1c(C)cccc1CC	inactive	–
O=C(O)C(F)(F)C(F)(F)C(F)(F)C(F)(F)C(F)(F)C(F)(F)C(F)(F)F	inactive	–
O=C(O)COc1ccc(Cl)cc1Cl	inactive	–
O=C(O)CCCOc1ccc(Cl)cc1Cl	–	24.2 µM (active)
CCN(CC)C(=O)SCc1ccc(Cl)cc1	inactive	–
O=S(=O)(O)C(F)(F)C(F)(F)C(F)(F)C(F)(F)C(F)(F)C(F)(F)C(F)(F)C(F)(F)F	inactive	14.5 µM (active) and 36.8 µM (active)
COc1nn(CSP(=S)(OC)OC)c(=O)s1	inactive	–
OCCOc1ccccc1	inactive	–
CC[C@H](C)[C@H]1O[C@]2(C=C[C@@H]1C)C[C@@H]1C[C@@H](C/C=C(\C)[C@@H](O[C@H]3C[C@H](OC)[C@@H](O[C@H]4C[C@H](OC)[C@@H](O)[C@H](C)O4)[C@H](C)O3)[C@@H](C)/C=C/C=C3\CO[C@@H]4[C@H](O)C(C)=C[C@@H](C(=O)O1)[C@]34O)O2 (tested in a mixture with another compound)	–	0.808 µM (active)
Oc1cc(Cl)ccc1Oc1ccc(Cl)cc1Cl	inactive	–
CC1(C)C(C=C(Cl)Cl)C1C(=O)OC(C#N)c1ccc(F)c(Oc2ccccc2)c1 (stereo not given)	inactive	–

SMILES	outcome	AC50
CC(C)(C)C(O)/C(=C\c1ccc(Cl)cc1Cl)n1cncn1 (stereo not given)	–	42.4 µM (active)
CC(C)(C)C(O)C(Oc1ccc(Cl)cc1)n1cncn1 (stereo not given)	–	47.5 µM (active) and 32.6 µM (active) and 43.3 µM (active)
Cc1[nH]c(=O)n(C(C)(C)C)c(=O)c1Cl	inactive	–
O=C1c2ccccc2C(=O)N1SC(Cl)(Cl)Cl	inactive	–
C#CCN1C(=O)COc2cc(F)c(N3C(=O)C4=C(CCCC4)C3=O)cc21	inactive	–
O=[N+]([O-])/N=C1\NCCN1Cc1ccc(Cl)nc1	inactive	–
Oc1ccc(Cl)cc1Cc1ccccc1	inactive	–
O=S1OCC2C(CO1)C1(Cl)C(Cl)=C(Cl)C2(Cl)C1(Cl)Cl (stereo not given)	inactive	–
COP(=O)(OC)OC=C(Cl)Cl	inactive	–
CNC(=O)Oc1cccc(N=CN(C)C)c1	inactive	–
N#CN	inactive	–
O=C(Nc1ccccc1)Nc1cnns1	inactive	–
C[C@H]1[C@H](c2ccc(Cl)cc2)SC(=O)N1C(=O)NC1CCCCC1	inactive	–
CCC(C)(NC(=O)c1cc(Cl)c(C)c(Cl)c1)C(=O)CCl (stereo not given)	inactive	–
CNC(=O)/C=C(\C)OP(=O)(OC)OC	inactive	–
CNC(=O)Oc1ccccc1OC(C)C	inactive	–
CC(C)N(C(=O)COc1nnc(C(F)(F)F)s1)c1ccc(F)cc1	inactive	–
CC(C)OC(=O)Nc1cccc(Cl)c1	–	37.7 µM (active)
CCOC1Oc2ccc(OS(C)(=O)=O)cc2C1(C)C (stereo not given)	inactive	–
